The source of these data is PubChem BioAssay (Tox21).

Unmarked numbers belong to inactive results. Inconclusive results are not listed. Activity calls are given as the source filed them. Unless noted, calls come from the whole dose curve; as a rule, active = well fitted curve in the direction sought with a large enough effect in the repeat runs; inconclusive = weak or mixed curves; inactive = no such curve, though single readings can be large; an effect the other way counts as inactive or inconclusive.

Experiment [1] can be described thus: qHTS assay to identify small molecule agonists of the estrogen receptor alpha (ER-alpha) signaling pathway in the presence of an antagonist - cell viability counter screen (AID 1259386).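 Note: series mostly up to about 92 µM; cells exposed to compounds for 22 h at 37 °C before the viability read; nearly all actives have a fitted effect of over 30% in size.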 The gist of the method:
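In this counter screen, compound effects on VM7Luc4E2 viability were tested in the presence of the antagonist ICI-182,780 at 10.0nM final. Compounds were dosed at 15 concentrations, exposure lasted 22hr, and the CellTiter-Fluor signal was read.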
On the technique in general: Quantitative high-throughput screening tests each substance at several concentrations.

The target in experiment [2] is Progesterone receptor (Homo sapiens) (UniProt P06401). Put plainly: qHTS assay to identify small molecule agonists of the progesterone receptor (PR) signaling pathway (AID 1346784; calls by dose curve; note: nearly all actives have a fitted effect of over 30% in size). The gist of the method:
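Beta-lactamase reporter read-out: after 16 hr compound treatment at 37C and a further 2 hr at room temperature with LiveBLAzer B/G FRET substrate, fluorescence was measured in PR-UAS-bla HEK 293T cells grown in 2% charcoal-stripped serum.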

Experiment [3] has the same target. The experiment in a line: qHTS assay to identify small molecule antagonists of the progesterone receptor (PR) signaling pathway (AID 1346795; active = well fitted inhibition curve with a large enough effect in the signal ratio in the repeat runs, not every such curve was filed as active; the % refers to the signal ratio; note: potency is the fitted concentration of half-maximal effect). Summed up:
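Read-out is fluorescence from the LiveBLAzer B/G FRET substrate, cleaved by a UAS-controlled beta-lactamase in PR-UAS-bla HEK293T cells after 16 hr exposure to compound plus 1 nM promegestone (final), followed by 2 hr at room temperature.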

A short description of experiment [4]: qHTS assay to identify small molecule antagonists of the progesterone receptor (PR) signaling pathway - cell viability counter screen (AID 1346798). Note: series mostly up to about 92 µM; nearly all actives have a fitted effect of over 50% in size. The gist of the method: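 HEK293T PR-UAS-bla, 2% charcoal-stripped FBS; 4 hr pre-plate; cpd + R5020, 16 h 37C; LiveBLAzer read first; then CellTiter-Glo 30 min RT, luminescence.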
Experiment [5] is described as follows: qHTS assay to identify small molecule antagonists of the TGF-beta/Smad signaling pathway - cell viability counter screen (AID 1346824). Note: nearly all actives have a fitted effect of over 50% in size. Summed up:
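SBE-bla HEK 293T cells, incubated overnight, then compound plus 0.25 ng/mL TGF-beta1 (stock added) for 5 hr at 37 C. Viability was read in the same wells by CellTiter-Glo luminescence after 30 min at room temperature.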

Experiment [6] is described as follows: qHTS assay to identify small molecule agonists of the TGF-beta/Smad signaling pathway - cell viability counter screen (AID 1346829). Note: top concentration of the series differs between compounds; nearly all actives have a fitted effect of over 45% in size. The gist of the method: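 Cytotoxicity counter screen: CellTiter-Glo luminescence (30 min, room temperature) measured in the SBE-bla HEK 293T reporter wells after 5 hr compound treatment at 37 C and the 2 hr substrate step.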

The nature of experiment [7]: qHTS assay to identify small molecule agonists of the TGF-beta/Smad signaling pathway (AID 1346859; active = well fitted activation curve with a large enough effect in the signal ratio in the repeat runs, not every such curve was filed as active; the % refers to the signal ratio; note: series mostly up to about 77 µM). Summed up:
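SBE-bla HEK 293T, 4,000 cells/well, plated o/n; cpd in DMSO, 5 hr, 37 C/5% CO2; B/G FRET substrate 2 hr RT; ex 405, em 460/530 nm.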

For experiment [8], the target named is Thyrotropin-releasing hormone receptor (Homo sapiens) (UniProt P34981). The experiment in a line: qHTS assay to identify small molecule antagonists of the thyrotropin-releasing hormone receptor (TRHR) signaling pathway (AID 1346877; active = well fitted inhibition curve with a large enough effect in the repeat runs, not every such curve was filed as active; note: series mostly up to about 51 µM). The gist of the method: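 Kinetic fluorescence (3 min, 1 s resolution) following stimulation with TRH at 1 nM final; HEK293 cells bearing human TRHR; 5 min compound preincubation at RT; concentration-response over 15 points, triplicates.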
Chain of Thyrotropin-releasing hormone receptor (Homo sapiens) (P34981 whole entry, looked up): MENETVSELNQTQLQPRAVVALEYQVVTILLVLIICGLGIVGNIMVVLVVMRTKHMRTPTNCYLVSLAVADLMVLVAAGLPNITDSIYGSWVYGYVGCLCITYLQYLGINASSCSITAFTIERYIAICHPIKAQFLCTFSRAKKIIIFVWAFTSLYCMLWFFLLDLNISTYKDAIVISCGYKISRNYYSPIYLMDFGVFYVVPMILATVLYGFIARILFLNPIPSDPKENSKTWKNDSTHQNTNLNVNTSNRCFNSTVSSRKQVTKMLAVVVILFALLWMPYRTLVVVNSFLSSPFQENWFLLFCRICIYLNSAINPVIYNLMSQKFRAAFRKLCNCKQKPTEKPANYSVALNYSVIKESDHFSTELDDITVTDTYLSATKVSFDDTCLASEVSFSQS

The target is the same in experiment [9]. The experiment in a line: qHTS assay to identify small molecule agonists of the thyrotropin-releasing hormone receptor (TRHR) signaling pathway (AID 1346891; calls by dose curve; note: series mostly up to about 58 µM). Summed up:
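Intracellular calcium rise, read as fluorescence every second for 3 min, served as the agonist signal in dye-loaded HEK293 cells expressing TRHR; each compound ran at 15 concentrations in triplicate.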

Experiment [10] in a line: Human pregnane X receptor (PXR) small molecule agonists, qHTS cell viability counter screen (AID 1346977). Note: nearly all actives have a fitted effect of over 50% in size. The gist of the method:
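PXR-Luc HepG2, 2,000 cells/well, 5% charcoal-stripped FBS; 5hr settle; cpd 24hr, 37C/5% CO2; CellTiter-Fluor at 23hr, read 1hr later (fluorescence).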

Experiment [11] is described as follows: Caspase-3/7 induction in HepG2 cells by small molecules, qHTS assay (AID 1346978). Note: nearly all actives have a fitted effect of over 15% in size. The gist of the method: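 Wild-type HepG2 cells, 2,000/well, settled 5 hr at 37 C and 5% CO2, then compound-treated for 17 hr; caspase-3/7 activity read by luminescent Caspase-Glo 3/7 after 30 min at room temperature.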
The nature of experiment [12]: Caspase-3/7 induction in CHO-K1 cells by small molecules, qHTS assay (AID 1346980). Note: nearly all actives have a fitted effect of over 15% in size. Summed up: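 Wild-type CHO-K1 cells exposed to compounds for 17hr at 37 C, 5% CO2. Caspase-3/7 activity then measured by Caspase-Glo 3/7 luminescence after 30min at room temperature.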
Experiment [13] is described as follows: Caspase-3/7 induction in HepG2 cells by small molecules, qHTS cell viability counter screen (AID 1346981). Note: series mostly up to about 92 µM; nearly all actives have a fitted effect of over 30% in size. Summed up:
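In this quantitative HTS counter screen, compounds delivered in DMSO were left on unmodified HepG2 cells for 16 hr at 37 C. Viability was then determined fluorometrically with CellTiter-Fluor, in parallel with caspase-3/7 induction in the same wells.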

The target of experiment [14] is Nuclear receptor subfamily 1 group I member 2 (Homo sapiens) (UniProt O75469). The experiment in a line: Human pregnane X receptor (PXR) small molecule agonists, qHTS assay (AID 1346982). Note: nearly all actives have a fitted effect of over 35% in size. Note: potency is the fitted concentration of half-maximal effect. Summed up: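 Reporter HepG2 cells expressing PXR-Luc are cultured in charcoal-stripped FBS (5%), treated with compounds for 24 hr at 37 C, and assayed by ONE-Glo luminescence after 30 min at room temperature.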
Chain of Nuclear receptor subfamily 1 group I member 2 (Homo sapiens) (O75469 whole entry, looked up): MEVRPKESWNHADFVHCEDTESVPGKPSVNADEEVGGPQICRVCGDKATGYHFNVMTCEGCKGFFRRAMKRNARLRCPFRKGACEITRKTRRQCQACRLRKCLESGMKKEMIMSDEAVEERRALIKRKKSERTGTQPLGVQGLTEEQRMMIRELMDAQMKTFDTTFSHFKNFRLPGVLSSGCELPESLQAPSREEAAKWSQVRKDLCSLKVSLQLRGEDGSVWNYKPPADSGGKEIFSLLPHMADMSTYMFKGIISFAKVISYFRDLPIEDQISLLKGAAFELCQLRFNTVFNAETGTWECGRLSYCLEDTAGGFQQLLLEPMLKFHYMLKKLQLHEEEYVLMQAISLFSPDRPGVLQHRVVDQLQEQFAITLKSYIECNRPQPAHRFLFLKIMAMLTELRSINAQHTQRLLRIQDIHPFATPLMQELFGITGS

Experiment [15] has as its target Nuclear receptor subfamily 1 group I member 2 (Rattus norvegicus) (UniProt Q9R1A7). Put plainly: Rat pregnane X receptor (rPXR) activation by small molecules, qHTS assay (AID 1346983). Note: nearly all actives have a fitted effect of over 20% in size. The settings on record: rPXR luciferase reporter cells, One-Glo luminescence, 24 h; active compounds read high. Summed up:
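Cell-based rPXR activation assay: rPXR cells, 2,000 per well, rested 5hr at 37 C, then exposed to compounds in DMSO for 24 hr at 37 C. Luciferase activity read by One-Glo luminescence after 30 min at room temperature.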

The target in experiment [16] is Nuclear receptor subfamily 1 group I member 2 (Homo sapiens) (UniProt O75469). Put plainly: CYP3A4 induction through human pregnane X receptor (PXR) by small molecules, qHTS assay (AID 1346984). Note: nearly all actives have a fitted effect of over 40% in size. Summed up:
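Induction measured in HepG2-based DPX-2 cells co-expressing human PXR and a CYP3A4 promoter-driven luciferase. After a 24-hour compound exposure, cells received CYP3A4 luciferin substrate at 3uM final for 3 hours, and light output was then recorded.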

The target is the same in experiment [17]. The experiment in a line: Human pregnane X receptor (PXR) activation by small molecules, qHTS assay (AID 1346985). Note: nearly all actives have a fitted effect of over 40% in size. Summed up:
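DPX-2 cells (HepG2 co-transfected with a PXR response element and a CYP3A4-promoter luciferase construct) were seeded at 2,000 per well, rested 5 hr at 37C, then exposed to DMSO-dissolved compounds for 24 hr. Activation was read as luciferase luminescence.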

The target of experiment [18] is Acetylcholinesterase (Homo sapiens) (UniProt P22303). The experiment in a line: Acetylcholinesterase (AChE) small molecule antagonists: colormetric cell-based qHTS assay (AID 1347395; calls by dose curve; note: nearly all actives have a fitted effect of over 30% in size; note: potency is the fitted concentration of half-maximal effect). The gist of the method: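 Colorimetric read-out: DTNB detects thiocholine released when cellular AChE in SH-SY5Y cells hydrolyses acetylthiocholine. Cells attached overnight, received compound for 30 min at 37 C, then substrate mix for 90 min at 37 C.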
Chain of Acetylcholinesterase (Homo sapiens) (P22303 whole entry, looked up): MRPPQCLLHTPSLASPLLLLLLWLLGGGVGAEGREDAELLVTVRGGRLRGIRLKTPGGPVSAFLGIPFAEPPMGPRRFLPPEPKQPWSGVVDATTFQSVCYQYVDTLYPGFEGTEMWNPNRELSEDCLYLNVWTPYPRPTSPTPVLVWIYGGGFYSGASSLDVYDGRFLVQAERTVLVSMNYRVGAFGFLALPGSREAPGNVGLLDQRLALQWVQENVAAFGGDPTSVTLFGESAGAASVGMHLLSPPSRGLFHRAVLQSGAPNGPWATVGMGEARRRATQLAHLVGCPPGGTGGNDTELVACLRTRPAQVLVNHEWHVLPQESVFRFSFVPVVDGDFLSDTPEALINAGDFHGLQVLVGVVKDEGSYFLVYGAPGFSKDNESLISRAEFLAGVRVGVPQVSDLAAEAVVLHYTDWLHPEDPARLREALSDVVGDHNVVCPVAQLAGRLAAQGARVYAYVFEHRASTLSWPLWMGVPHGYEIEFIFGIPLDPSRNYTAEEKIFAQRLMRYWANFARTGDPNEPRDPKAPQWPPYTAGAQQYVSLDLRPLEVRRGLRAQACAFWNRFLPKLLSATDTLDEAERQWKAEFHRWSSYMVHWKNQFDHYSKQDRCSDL

The nature of experiment [19]: qHTS assay to identify small molecule agonists of the progesterone receptor (PR) signaling pathway - cell viability counter screen (AID 1346799; calls by dose curve; note: nearly all actives have a fitted effect of over 45% in size). The gist of the method:
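Luminescence from CellTiter-Glo, added after the beta-lactamase FRET read in the same wells, gave cytotoxicity in PR-UAS-bla HEK293T cells treated with compounds for 16 hr at 37C.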

A short description of experiment [20]: Caspase-3/7 induction in CHO-K1 cells by small molecules, qHTS cell viability counter screen (AID 1346979). Note: nearly all actives have a fitted effect of over 35% in size. Summed up:
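Cells (CHO-K1, wild type) are plated at 1,500 per well and incubated 5hr. Test compounds in DMSO are then pinned in, followed by 16hr at 37C and 5% CO2. Viability is read by CellTiter-Fluor fluorescence after 1hr.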
% is set by controls: 0 for no effect and ±100 for the full control effect.

Chain of Progesterone receptor (Homo sapiens) (P06401 whole entry, looked up): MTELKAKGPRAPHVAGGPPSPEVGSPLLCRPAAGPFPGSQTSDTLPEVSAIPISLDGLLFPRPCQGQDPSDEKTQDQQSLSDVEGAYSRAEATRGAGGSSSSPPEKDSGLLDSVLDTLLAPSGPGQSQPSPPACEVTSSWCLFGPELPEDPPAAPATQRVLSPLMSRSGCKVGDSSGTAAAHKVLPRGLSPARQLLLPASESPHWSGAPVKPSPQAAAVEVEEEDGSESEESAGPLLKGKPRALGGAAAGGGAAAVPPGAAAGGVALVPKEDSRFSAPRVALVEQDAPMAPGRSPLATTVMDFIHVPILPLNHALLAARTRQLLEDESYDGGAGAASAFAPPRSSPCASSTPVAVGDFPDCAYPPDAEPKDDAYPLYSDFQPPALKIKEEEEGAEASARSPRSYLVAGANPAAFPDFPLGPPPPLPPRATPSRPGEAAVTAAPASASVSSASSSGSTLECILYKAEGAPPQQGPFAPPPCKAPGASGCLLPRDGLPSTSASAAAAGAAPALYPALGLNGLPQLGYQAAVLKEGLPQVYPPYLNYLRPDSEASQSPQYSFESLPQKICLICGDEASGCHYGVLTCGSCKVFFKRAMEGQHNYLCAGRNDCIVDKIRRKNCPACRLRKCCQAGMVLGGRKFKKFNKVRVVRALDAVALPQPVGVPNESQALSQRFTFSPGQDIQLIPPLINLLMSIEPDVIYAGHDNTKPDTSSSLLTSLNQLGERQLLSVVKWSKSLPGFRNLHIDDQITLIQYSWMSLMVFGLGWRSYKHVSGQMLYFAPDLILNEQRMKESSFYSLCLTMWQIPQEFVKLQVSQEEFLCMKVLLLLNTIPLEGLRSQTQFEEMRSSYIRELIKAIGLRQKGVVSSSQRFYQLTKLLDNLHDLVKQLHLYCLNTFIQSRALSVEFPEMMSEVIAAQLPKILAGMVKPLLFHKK
Chain of Nuclear receptor subfamily 1 group I member 2 (Rattus norvegicus) (Q9R1A7 whole entry, looked up): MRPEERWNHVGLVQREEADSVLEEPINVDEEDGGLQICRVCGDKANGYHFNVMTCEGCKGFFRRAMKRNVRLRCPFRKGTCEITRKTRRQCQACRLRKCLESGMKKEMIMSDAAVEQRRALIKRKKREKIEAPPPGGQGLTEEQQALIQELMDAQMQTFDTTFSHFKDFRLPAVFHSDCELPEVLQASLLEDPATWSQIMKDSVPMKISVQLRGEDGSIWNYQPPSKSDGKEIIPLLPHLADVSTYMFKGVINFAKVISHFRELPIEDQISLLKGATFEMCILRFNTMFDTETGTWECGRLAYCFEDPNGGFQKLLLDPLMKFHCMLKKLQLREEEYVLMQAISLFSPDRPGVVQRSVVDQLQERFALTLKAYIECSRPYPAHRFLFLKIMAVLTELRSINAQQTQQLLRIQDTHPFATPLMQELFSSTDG

For `c1ccc2c(c1)sc1ccccc12`, the Potency result in experiment [1], in [2], in experiment [3], in experiment [4], in experiment [5] and in [6] was “inactive” each time. Besides, the Potency result in experiment [8], in experiment [10], in experiment [11], in experiment [12], in [13] and in experiment [14] was “inactive” in each case. The Potency result in [17] and in experiment [18] was “inactive” in each case. For the same compound, the outcome in experiment [7], in [9] and in [16] was inactive. Besides, the max activation in experiment [15] was -3.19%.

As to `CNC(=O)Oc1cccc(N=CN(C)C)c1`, the Potency entry in [1], in experiment [2], in experiment [3], in [4], in experiment [5] and in experiment [6] was “inactive” in each case. Moreover, the Potency result in experiment [8], in [10], in [11], in experiment [12] and in experiment [14] was “inactive” each time. Moreover, the result in experiment [7] and in experiment [9] was inactive. In addition, the Potency in experiment [18] was 3.99 µM (active).

`Oc1cccc(Cl)c1`: the Potency result in experiment [1], in experiment [2], in experiment [3], in [19], in experiment [8] and in experiment [10] was “inactive” each time. Also, the Potency entry in experiment [11], in experiment [20], in [12], in experiment [13] and in experiment [18] was “inactive” each time. In experiment [9], the compound was classed as inactive.

As for `C=CCOCC1CO1` (stereo not given), the Potency entry in experiment [1], in experiment [2], in experiment [3], in experiment [19], in experiment [5] and in [6] was “inactive” each time. Moreover, the Potency entry in experiment [8], in experiment [10], in [11], in [12], in [14] and in [18] was “inactive” throughout. The compound was called inactive in experiment [7] and in experiment [9].

As for `Nc1ccc2c(c1)Cc1ccccc1-2`, the Potency result in [1], in [2], in experiment [19], in experiment [5], in experiment [6] and in experiment [8] was “inactive” throughout. Also, the Potency result in experiment [10], in experiment [11], in experiment [20], in experiment [12], in experiment [13] and in experiment [18] was “inactive” throughout. In addition, the Potency in experiment [3] was 6.08 µM (active); in [14], 27.1 µM (active).

As for `O=C(Cl)OCCOCCOC(=O)Cl`, the Potency entry in experiment [1], in experiment [2], in experiment [3], in experiment [4], in [5] and in [6] was “inactive” in each case. In addition, the Potency result in [10], in [11], in experiment [12], in experiment [14] and in experiment [18] was “inactive” in each case. Further, the compound was classed as inactive in [7].

Turning to `O=C(Cc1ccccc1)OCCc1ccccc1`, the Potency result in experiment [1], in [2], in [3], in [4], in [5] and in experiment [6] was “inactive” throughout. For the same compound, the Potency entry in experiment [8], in experiment [10], in experiment [11], in [20], in experiment [12] and in experiment [13] was “inactive” each time. For the same compound, the Potency entry in experiment [14] and in experiment [18] was “inactive” each time. The call in experiment [7] and in [9] was inactive.

Regarding `CCCCCBr`, the Potency entry in experiment [1], in [2], in experiment [3], in [4], in experiment [5] and in experiment [6] was “inactive” in each case. Also, the Potency entry in experiment [8], in experiment [10], in experiment [11], in experiment [20], in experiment [12] and in [14] was “inactive” throughout. In addition, the Potency entry in [18] is “inactive”. In addition, the result in [7] and in [9] was inactive.
